Inconclusive results are not listed. Calls of active or inactive are those of the source. Unless noted, the call rests on the fitted dose curve; in most records, active means well fitted curve in the direction sought with a large enough effect in the repeat runs; inconclusive means weak or mixed curves; inactive means no such curve, though single readings can be large; an effect the other way counts as inactive or inconclusive.

Experiment [1] is described as follows: qHTS assay to identify small molecule agonists of the estrogen receptor alpha (ER-alpha) signaling pathway in the presence of an antagonist - cell viability counter screen (AID 1259386).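 Further: cells exposed to compounds for 22 h at 37 °C before the viability read; nearly all actives have a fitted effect of over 30% in size.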 Further: potency means the concentration at half of the fitted maximal effect. Summed up: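 Fluorescent CellTiter-Fluor viability signal from VM7Luc4E2 cells, with the reagent added during the final hour of a 22hr compound exposure at 37C in the presence of 10.0nM ICI-182,780.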
A general note: qHTS replaces the single test concentration by a dilution series.

The target in experiment [2] is Progesterone receptor (Homo sapiens) (UniProt P06401). Nature of the experiment: qHTS assay to identify small molecule agonists of the progesterone receptor (PR) signaling pathway (AID 1346784; calls by dose curve; further: nearly all actives have a fitted effect of over 30% in size). Summed up: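 Seed PR-UAS-bla HEK 293T cells (2% charcoal-stripped FBS), incubate 6 hr at 37C; add compounds in DMSO, 16 hr at 37C; add LiveBLAzer B/G substrate, 2 hr RT; read fluorescence intensity.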

Experiment [3] in a line: qHTS assay to identify small molecule antagonists of the progesterone receptor (PR) signaling pathway - cell viability counter screen (AID 1346798). Further: nearly all actives have a fitted effect of over 50% in size. Further: potency means the concentration at half of the fitted maximal effect. Summed up: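 Measures cytotoxicity in parallel with the PR antagonist reporter read: HEK293T PR-UAS-bla cells get compound and R5020 for 16 hr, and remaining viable cells are quantified by CellTiter-Glo luminescence.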
Experiment [4] in a line: qHTS assay to identify small molecule agonists of the progesterone receptor (PR) signaling pathway - cell viability counter screen (AID 1346799; calls by dose curve; further: nearly all actives have a fitted effect of over 45% in size; further: potency means the concentration at half of the fitted maximal effect). Summed up:
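Using the same plates as the PR reporter screen, HEK293T PR-UAS-bla cells received compounds for 16 hr at 37C and were then lysed with CellTiter-Glo; luminescence was read 30 min later at room temperature.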

Experiment [5] in a line: qHTS assay to identify small molecule antagonists of the TGF-beta/Smad signaling pathway - cell viability counter screen (AID 1346824). Further: nearly all actives have a fitted effect of over 50% in size. Further: potency means the concentration at half of the fitted maximal effect. An outline of the steps: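 SBE-bla HEK 293T cells, incubated overnight, then compound plus 0.25 ng/mL TGF-beta1 (stock added) for 5 hr at 37 C. Viability was read in the same wells by CellTiter-Glo luminescence after 30 min at room temperature.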

Experiment [6] in a line: qHTS assay to identify small molecule agonists of the TGF-beta/Smad signaling pathway - cell viability counter screen (AID 1346829). Further: top concentration of the series differs between compounds; nearly all actives have a fitted effect of over 45% in size. An outline of the steps:
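Tox21 qHTS format: SBE-bla HEK 293T cells treated with DMSO-dissolved compounds for 5 hr; CellTiter-Glo luminescence after 30 min at room temperature.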

Experiment [7] is described as follows: qHTS assay to identify small molecule agonists of the TGF-beta/Smad signaling pathway (AID 1346859; active means well fitted activation curve with a large enough effect in the signal ratio in the repeat runs, not every such curve was filed as active; the % refers to the signal ratio; further: series mostly up to about 77 µM). An outline of the steps: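 Beta-lactamase reporter activity downstream of Smad binding elements was measured in stably transfected HEK 293T cells; compounds were incubated for 5 hr, substrate for 2 hr at room temperature.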
Experiment [8] deals with Thyrotropin-releasing hormone receptor (Homo sapiens) (UniProt P34981). Nature of the experiment: qHTS assay to identify small molecule antagonists of the thyrotropin-releasing hormone receptor (TRHR) signaling pathway (AID 1346877; active means well fitted inhibition curve with a large enough effect in the repeat runs, not every such curve was filed as active; further: series mostly up to about 51 µM). An outline of the steps:
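In this cell-based calcium flux format, HEK293 cells expressing TRHR received test compound for 5 min before the agonist TRH (1 nM final). Dye loading lasted 2 h at 37 °C.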

Experiment [9] shares this target. Nature of the experiment: qHTS assay to identify small molecule agonists of the thyrotropin-releasing hormone receptor (TRHR) signaling pathway (AID 1346891; calls by dose curve; further: series mostly up to about 58 µM). An outline of the steps:
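Overnight-plated (18 h, 37 °C, 5% CO2) TRHR-Hek293 cells; 2 h calcium dye at 37 °C; compound in DMSO; 3-min kinetic fluorescence read.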

The target of experiment [10] is Progesterone receptor (Homo sapiens) (UniProt P06401). Nature of the experiment: qHTS assay to identify small molecule antagonists of the progesterone receptor (PR) signaling pathway (AID 1346795; active means well fitted inhibition curve with a large enough effect in the signal ratio in the repeat runs, not every such curve was filed as active; the % refers to the signal ratio; further: potency means the concentration at half of the fitted maximal effect). Summed up: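 Screening used a GripTite HEK293T line with PR-responsive UAS-beta-lactamase. Cells were challenged with compound in the presence of 1 nM R5020 final for 16 hr at 37C; B/G FRET substrate, 2 hr room temperature, fluorescence.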

Progesterone receptor (Homo sapiens), sequence (P06401 whole entry, looked up): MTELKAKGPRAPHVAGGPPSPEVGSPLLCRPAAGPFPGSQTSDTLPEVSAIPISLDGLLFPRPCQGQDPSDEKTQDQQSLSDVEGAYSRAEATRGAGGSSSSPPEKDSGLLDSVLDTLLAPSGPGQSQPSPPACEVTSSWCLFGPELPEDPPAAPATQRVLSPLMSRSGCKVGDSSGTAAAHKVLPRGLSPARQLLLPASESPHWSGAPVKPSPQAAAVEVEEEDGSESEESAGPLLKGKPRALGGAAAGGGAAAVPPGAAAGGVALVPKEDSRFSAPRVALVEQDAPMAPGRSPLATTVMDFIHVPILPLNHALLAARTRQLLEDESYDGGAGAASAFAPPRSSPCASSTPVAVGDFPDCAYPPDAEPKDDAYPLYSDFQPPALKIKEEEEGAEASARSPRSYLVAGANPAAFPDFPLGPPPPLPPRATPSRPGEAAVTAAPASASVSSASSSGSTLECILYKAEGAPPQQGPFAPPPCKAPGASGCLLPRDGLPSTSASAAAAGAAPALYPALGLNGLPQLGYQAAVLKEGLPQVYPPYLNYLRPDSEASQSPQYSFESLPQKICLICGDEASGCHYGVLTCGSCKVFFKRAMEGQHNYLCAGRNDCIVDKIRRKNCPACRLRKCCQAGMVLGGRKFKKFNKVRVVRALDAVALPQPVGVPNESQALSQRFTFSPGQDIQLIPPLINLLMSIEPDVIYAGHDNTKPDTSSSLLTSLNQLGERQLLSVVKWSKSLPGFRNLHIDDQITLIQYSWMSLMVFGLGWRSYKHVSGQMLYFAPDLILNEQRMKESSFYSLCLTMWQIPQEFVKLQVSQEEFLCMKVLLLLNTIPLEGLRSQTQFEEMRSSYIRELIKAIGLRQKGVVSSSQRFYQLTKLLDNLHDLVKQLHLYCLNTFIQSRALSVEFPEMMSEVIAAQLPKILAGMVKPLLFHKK
Thyrotropin-releasing hormone receptor (Homo sapiens), sequence (P34981 whole entry, looked up): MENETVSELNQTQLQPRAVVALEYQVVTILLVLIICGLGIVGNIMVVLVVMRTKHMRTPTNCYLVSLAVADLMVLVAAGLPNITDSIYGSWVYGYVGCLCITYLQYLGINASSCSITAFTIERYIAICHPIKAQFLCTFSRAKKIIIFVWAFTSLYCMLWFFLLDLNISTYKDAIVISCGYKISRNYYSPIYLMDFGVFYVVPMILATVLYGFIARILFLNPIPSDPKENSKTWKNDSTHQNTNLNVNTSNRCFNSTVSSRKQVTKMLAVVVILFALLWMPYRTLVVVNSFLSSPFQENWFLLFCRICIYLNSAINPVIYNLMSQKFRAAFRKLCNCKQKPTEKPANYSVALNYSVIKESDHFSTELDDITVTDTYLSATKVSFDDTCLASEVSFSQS

`CCC(C)c1cccc(C(C)CC)c1O` (stereo not drawn): the Potency result in experiment [1], in experiment [2], in [3], in experiment [4], in experiment [5] and in experiment [6] was “inactive” throughout. The Potency entry in [8] and in [9] was “inactive” each time. For the same compound, the outcome in [7] was inactive.

For `C=CCOC(=O)c1ccccc1N`, the Potency entry in experiment [1], in [2], in [3], in experiment [4], in [5] and in [6] was “inactive” throughout. The result in [7] was inactive.

As to `CC(C)=CC1C(C(=O)OC(C#N)c2cccc(Oc3ccccc3)c2)C1(C)C` (stereo not drawn), the Potency entry in experiment [1], in experiment [2], in experiment [4], in [5], in [6] and in experiment [8] was “inactive” in each case. The Potency entry in [9] is “inactive”. Moreover, the result in experiment [7] was inactive.

On to `CNC(=O)Oc1cc(C)cc(C(C)C)c1`, for which the Potency result in experiment [1], in experiment [2], in [10], in experiment [5], in [6] and in experiment [8] was “inactive” each time. In addition, in [9], the Potency result is “inactive”. In addition, the compound was called inactive in experiment [7].

Take `CCNc1nc(NC(C)C(C)C)nc(SC)n1` (stereo not drawn): the Potency result in experiment [1], in experiment [2], in [3], in [4], in experiment [5] and in experiment [6] was “inactive” in each case. Further, the compound was classed as inactive in experiment [7].

For the compound `Nc1ccccc1-c1ccccc1`, the Potency result in experiment [1], in [2], in [5], in experiment [6], in experiment [8] and in [9] was “inactive” each time. In addition, the outcome in experiment [7] was inactive.

Consider `CNC(=O)O/N=C(\C)C(C)S(C)(=O)=O` (stereo not drawn), for which the Potency result in experiment [1], in experiment [2] and in experiment [6] was “inactive” each time. In addition, the outcome in experiment [7] was inactive.

On to `COc1ccc2c3c1O[C@H]1[C@H](O)CC[C@H]4[C@@H](C2)N(C)CC[C@@]341`, for which the Potency entry in experiment [1], in experiment [2], in experiment [10], in experiment [5], in [6] and in [8] was “inactive” in each case. Also, the Potency result in [9] was “inactive”.

Consider `CCOP(=O)(Sc1ccccc1)Sc1ccccc1`, for which the Potency result in experiment [1], in [2], in [3], in experiment [4], in experiment [5] and in experiment [6] was “inactive” throughout. Besides, the result in experiment [7] was inactive.

For the compound `CCO/N=C(\CC)C1=C(O)CC(c2c(C)cc(C)cc2C)CC1=O` (stereo not drawn), the Potency result in experiment [1], in [2], in [5] and in experiment [6] was “inactive” each time. The compound was classed as inactive in [7].

Turning to `O=C(NC(=O)c1ccccc1Cl)Nc1ccc(OC(F)(F)F)cc1`, the Potency entry in experiment [1], in [2], in experiment [5] and in experiment [6] was “inactive” throughout. For the same compound, in [7], the outcome was inactive.

On to `Cc1c([N+](=O)[O-])cc2c(c1[N+](=O)[O-])C(C)(C)CC2(C)C`, for which the Potency result in experiment [1], in experiment [2], in experiment [3], in experiment [4], in [6] and in [8] was “inactive” throughout. For the same compound, the Potency result in [9] is “inactive”. For the same compound, the result in [7] was inactive.

For `CC(C)Br`, the Potency result in [1], in [2], in experiment [4], in experiment [5], in [6] and in experiment [8] was “inactive” each time. In experiment [9], the Potency entry was “inactive”. The result in experiment [7] was inactive.

In the case of `COc1ccc2c(c1OC)C(=O)O[C@@H]2[C@H]1c2cc3c(cc2CCN1C)OCO3`, the Potency in experiment [1] was 6.05 µM (active). The Potency result in experiment [2], in [10], in experiment [5], in experiment [6], in experiment [8] and in experiment [9] was “inactive” each time.

As to `CSC1=N[C@@](C)(c2ccccc2)C(=O)N1Nc1ccccc1`, the Potency in experiment [1] is 54.5 µM (active); in experiment [10], 43.3 µM (active). Further, the Potency entry in experiment [2], in experiment [6], in experiment [8] and in [9] was “inactive” throughout. In experiment [7], the call was inactive.

Consider `C#CCC1=C(C)C(OC(=O)C2C(C=C(C)C)C2(C)C)CC1=O` (stereo not drawn), for which the Potency result in experiment [1], in experiment [2], in experiment [5], in [6], in experiment [8] and in experiment [9] was “inactive” in each case. In addition, in [7], the result was inactive.

`CCOP(=S)(OCC)Oc1cc(C)nc(N(CC)CC)n1`: the Potency entry in [1], in [2], in experiment [4], in [5], in experiment [6] and in [8] was “inactive” in each case. Also, the Potency result in [9] was “inactive”. Besides, the outcome in experiment [7] was inactive.

Take `COC(=O)/C=C(\C)OP(=O)(OC)OC`: the Potency result in experiment [1], in experiment [4], in [6], in [8] and in experiment [9] was “inactive” throughout. In experiment [5], the Potency was 0.174 µM (active). Also, in experiment [7], the compound was classed as inactive.

Turning to `Cc1ccn2nc(S(=O)(=O)Nc3c(F)cccc3F)nc2n1`, the Potency result in [1], in experiment [3], in [5], in experiment [6], in [8] and in [9] was “inactive” throughout.

As for `O=S1OCC2C(CO1)C1(Cl)C(Cl)=C(Cl)C2(Cl)C1(Cl)Cl` (stereo not drawn), the Potency result in experiment [1], in [5] and in [6] was “inactive” each time. Further, the Potency in [3] is 61.1 µM (active); in experiment [4], 68.7 µM (active). For the same compound, the result in experiment [7] was inactive.
